Assay results published in PubChem BioAssay (NCATS).
Values joined by “and” are separate entries in the source; they are usually repeats but may differ in a detail not shown here. Identical values can stand only once. Inconclusive results are not listed. Active and inactive are the calls of the source. Unless noted, the call rests on the fitted dose curve; in most records, active means well fitted curve in the direction sought with a large enough effect; inconclusive means small, poorly fitted or top-dose-only effect, or another doubt; inactive means no such curve, though single readings can be large; an effect the other way counts as inactive or inconclusive.

Legend:
[1] = biological target: Cytochrome P450 3A4 (Homo sapiens) (UniProt P08684); assay: qHTS Assay for Inhibitors and Substrates of Cytochrome P450 3A4 (AID 884); further: on the % scale 0 is the no-effect control and ±100 the full control effect; nearly all actives have a fitted effect of over 50% in size
Sequence of Cytochrome P450 3A4 (Homo sapiens) (P08684 whole entry, looked up): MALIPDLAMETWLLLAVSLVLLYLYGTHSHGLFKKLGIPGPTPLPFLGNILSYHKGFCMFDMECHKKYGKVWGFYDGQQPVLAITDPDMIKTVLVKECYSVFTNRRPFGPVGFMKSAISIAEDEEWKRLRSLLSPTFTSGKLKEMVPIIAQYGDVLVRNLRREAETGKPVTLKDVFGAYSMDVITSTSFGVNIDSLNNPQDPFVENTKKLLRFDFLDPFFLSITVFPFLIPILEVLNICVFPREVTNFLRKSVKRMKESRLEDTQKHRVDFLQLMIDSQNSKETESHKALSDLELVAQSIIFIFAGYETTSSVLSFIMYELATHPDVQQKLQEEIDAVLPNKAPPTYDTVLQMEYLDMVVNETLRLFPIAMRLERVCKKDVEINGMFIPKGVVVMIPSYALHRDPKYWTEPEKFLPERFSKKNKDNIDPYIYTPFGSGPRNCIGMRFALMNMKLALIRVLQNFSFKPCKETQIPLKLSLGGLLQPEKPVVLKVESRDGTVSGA
Method in brief: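 Luminescent readout of luciferin produced by CYP3A4 (20 nM) dealkylation of Luciferin-PPXE, 25 uM (its KM). NADPH-driven reaction ran 60 min at RT after 10 min compound preincubation; data scaled to 57 uM ketoconazole as 100% inhibition.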

[2] = Confirmation and Secondary Assay for Modulators of Hemoglobin Beta Chain Splicing at IVS2 654 locus (AID 910);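 further: HeLa cells stably carrying EGFP split by mutant beta-globin IVS2-654 intron; per-well total GFP intensity by laser scanning cytometry after 2-day treatment; % of control where 0% means no effect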
Method in brief: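 Readout: per-well total peak green fluorescence (488 nm ex, 500–520 nm em) from objects 5–250 µm, reflecting correct splicing of an EGFP-654 reporter. Compounds were applied for 2 days at 37 °C to overnight-plated HeLa EGFP-654 cells; controls were DMSO and 500 nM IVS2-654 PNA.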

[3] = Confirmation and Secondary Assay for Modulators of Hemoglobin Beta Chain Splicing at IVS2 705 locus (AID 930);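 further: HeLa cells stably expressing the EGFP-705 splicing reporter; GFP fluorescence per well restored by corrected splicing of the IVS2-705 intron in EGFP; % of control where 0% means no effect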
Method in brief: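 Stable HeLa line with EGFP disrupted by mutant beta-globin intron 2 (705). Overnight attachment, then 2 days of compound at 37C, 5% CO2. Signal: peak GFP intensity summed over objects 5-250 µm.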

[4] = qHTS Assay for Lipid Storage Modulators (AID 1519; calls by dose curve; on activity change, negative = inhibition: on the % scale 0 is the no-effect control and ±100 the full control effect); conditions: Drosophila S3 cells, BODIPY lipid droplet/cell ratio, laser cytometry, cells loaded with oleic acid
Method in brief: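 Cells seeded at 5,000 per well were treated with compounds over a concentration series and loaded with oleic acid (400 uM, as added). Lipid droplet fluorescence (488 nm excitation, 500-530 nm channel) was read by laser-scanning cytometry and normalized to 20 uM Triacsin C.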

[5] = biological target: ATP-dependent 6-phosphofructokinase (Trypanosoma brucei brucei) (UniProt O15648); assay: qHTS Assay to Find Inhibitors of T. brucei phosphofructokinase: hit validation (AID 492961);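 further: luminescence reports ADP formed as PFK phosphorylates fructose-6-phosphate with ATP; on the % scale 0 is the no-effect control and ±100 the full control effect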
Sequence of ATP-dependent 6-phosphofructokinase (Trypanosoma brucei brucei) (O15648 whole entry, looked up): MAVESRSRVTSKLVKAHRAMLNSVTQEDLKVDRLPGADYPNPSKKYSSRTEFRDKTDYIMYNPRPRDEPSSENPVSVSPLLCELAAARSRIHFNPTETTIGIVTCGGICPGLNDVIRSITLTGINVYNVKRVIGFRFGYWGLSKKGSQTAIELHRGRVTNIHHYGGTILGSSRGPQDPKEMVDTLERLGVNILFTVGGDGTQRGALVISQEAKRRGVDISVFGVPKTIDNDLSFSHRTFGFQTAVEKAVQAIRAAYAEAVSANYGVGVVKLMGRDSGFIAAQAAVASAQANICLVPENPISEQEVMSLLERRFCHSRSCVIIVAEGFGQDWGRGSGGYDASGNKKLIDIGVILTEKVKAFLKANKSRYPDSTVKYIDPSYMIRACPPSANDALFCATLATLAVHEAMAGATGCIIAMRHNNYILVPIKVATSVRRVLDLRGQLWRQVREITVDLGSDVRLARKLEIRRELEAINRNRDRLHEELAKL
Method in brief: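 ADP-Glo luminescence read-out of ADP formed by 1.25 nM PFK from 0.1 mM ATP and 0.5 mM F6P (TEA pH 8.0, 45 min, RT). Compounds titrated; activity normalized to no-enzyme and full-enzyme controls.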

[6] = biological target: Ubiquitin carboxyl-terminal hydrolase 1 (Homo sapiens) (UniProt O94782); assay: Inhibitors of USP1/UAF1: Pilot qHTS (AID 504865);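 further: rhodamine fluorescence freed from ubiquitin-rhodamine substrate followed over time; top concentration of the series differs between compounds; on the % scale 0 is the no-effect control and ±100 the full control effect; nearly all actives have a fitted effect of over 35% in size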
Sequence of Ubiquitin carboxyl-terminal hydrolase 1 (Homo sapiens) (O94782 whole entry, looked up): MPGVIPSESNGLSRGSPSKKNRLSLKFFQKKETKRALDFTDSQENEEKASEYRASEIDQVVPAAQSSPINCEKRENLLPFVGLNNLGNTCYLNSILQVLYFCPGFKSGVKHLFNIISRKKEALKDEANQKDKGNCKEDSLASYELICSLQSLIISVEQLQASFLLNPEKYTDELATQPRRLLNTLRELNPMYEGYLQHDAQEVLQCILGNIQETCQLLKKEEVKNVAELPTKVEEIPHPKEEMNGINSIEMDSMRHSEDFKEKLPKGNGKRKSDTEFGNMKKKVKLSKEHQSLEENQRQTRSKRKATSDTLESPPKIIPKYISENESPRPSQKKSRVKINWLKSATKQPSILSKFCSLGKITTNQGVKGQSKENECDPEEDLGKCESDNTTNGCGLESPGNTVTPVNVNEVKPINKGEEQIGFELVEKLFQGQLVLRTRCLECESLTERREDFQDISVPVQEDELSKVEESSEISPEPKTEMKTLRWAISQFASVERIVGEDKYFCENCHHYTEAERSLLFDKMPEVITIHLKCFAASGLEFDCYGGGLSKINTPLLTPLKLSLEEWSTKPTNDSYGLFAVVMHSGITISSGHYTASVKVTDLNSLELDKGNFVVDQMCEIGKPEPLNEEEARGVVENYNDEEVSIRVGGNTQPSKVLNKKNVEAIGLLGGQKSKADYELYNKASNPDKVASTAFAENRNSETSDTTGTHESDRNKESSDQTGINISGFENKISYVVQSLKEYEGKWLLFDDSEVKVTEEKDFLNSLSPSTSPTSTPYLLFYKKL
Method in brief: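 In 50mM HEPES pH 7.8 containing 0.5mM EDTA, 1mM TCEP, 0.1 mg/ml BSA and 0.01% Tween-20, 1nM USP1/UAF1 is exposed to compound for 15 min, then Ub-Rho (150nM final) is added and fluorescence is read over time.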

[7] = biological target: DNA dC->dU-editing enzyme APOBEC-3G (Homo sapiens) (UniProt Q9HC16); assay: qHTS for inhibitors of Vif-A3G interactions: Validation (AID 588379); further: 0% is about no effect
Sequence of DNA dC->dU-editing enzyme APOBEC-3G (Homo sapiens) (Q9HC16 whole entry, looked up): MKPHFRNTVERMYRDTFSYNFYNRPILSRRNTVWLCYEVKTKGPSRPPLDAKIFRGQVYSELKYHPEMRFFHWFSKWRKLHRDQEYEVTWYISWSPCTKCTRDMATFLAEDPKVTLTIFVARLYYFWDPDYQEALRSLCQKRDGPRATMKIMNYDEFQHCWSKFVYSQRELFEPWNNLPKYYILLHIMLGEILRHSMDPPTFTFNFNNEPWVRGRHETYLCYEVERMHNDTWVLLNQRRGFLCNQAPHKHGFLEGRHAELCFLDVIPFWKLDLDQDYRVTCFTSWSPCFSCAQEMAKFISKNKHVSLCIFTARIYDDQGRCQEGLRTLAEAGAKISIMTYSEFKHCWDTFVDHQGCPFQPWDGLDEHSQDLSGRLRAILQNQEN
Method in brief: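 Yellow fluorescence (Ex 488, Em 500-530) of Vif-coexpressing HeLa A3G-eYFP cells, scanned by Acumen cytometer, reports blocked A3G degradation. Cells plated at 700/well overnight at 37 deg C before compound addition, then a further overnight compound incubation at 37 deg C.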

[8] = biological target: Luciferin 4-monooxygenase (Photinus pyralis) (UniProt P08659); assay: Biochemical firefly luciferase enzyme assay for NPC (AID 624030);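 further: purified P. pyralis luciferase at 10 nM with luciferin and ATP substrate; 0% = DMSO and -100% = full luciferase inhibition by PTC124 control; nearly all actives have a fitted effect of over 70% in size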
Sequence of Luciferin 4-monooxygenase (Photinus pyralis) (P08659 whole entry, looked up): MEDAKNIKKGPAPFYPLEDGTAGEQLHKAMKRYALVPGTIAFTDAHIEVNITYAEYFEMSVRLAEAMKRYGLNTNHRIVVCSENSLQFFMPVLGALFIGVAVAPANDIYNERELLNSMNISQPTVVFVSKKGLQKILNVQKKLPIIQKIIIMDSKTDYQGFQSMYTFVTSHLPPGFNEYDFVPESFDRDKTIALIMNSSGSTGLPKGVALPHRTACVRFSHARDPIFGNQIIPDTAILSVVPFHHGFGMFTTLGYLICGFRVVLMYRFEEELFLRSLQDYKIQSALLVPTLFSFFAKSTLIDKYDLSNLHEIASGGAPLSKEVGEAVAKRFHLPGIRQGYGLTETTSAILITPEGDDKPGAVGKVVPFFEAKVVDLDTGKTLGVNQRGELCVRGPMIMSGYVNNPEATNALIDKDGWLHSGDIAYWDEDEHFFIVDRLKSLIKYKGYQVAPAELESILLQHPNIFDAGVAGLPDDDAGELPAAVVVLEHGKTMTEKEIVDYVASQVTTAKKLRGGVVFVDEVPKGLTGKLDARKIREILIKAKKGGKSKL
Method in brief: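 Direct inhibition of firefly luciferase enzyme (10 nM final, 50 mM Tris Acetate) assessed by luminescence within 5 minutes. Percent activity scaled between DMSO and PTC124 positive control, with concentration-effect curves classified by fit quality and response.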

[9] = S16 Schwann cell PMP22 intronic element firefly luciferase assay (AID 624032);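 further: plate controls were DMSO for no effect and PTC124 positive control mean for full effect; nearly all actives have a fitted effect of over 30% in size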
Method in brief: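 Luciferase reporter of PMP22 intronic-element expression in stably transfected S16 rat Schwann cells, read by ONE-Glo luminescence after 24 h compound exposure at 37 C. Activity scaled between DMSO (0%) and positive-control PTC124; concentration-effect curves quality-classified.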

[10] = S16 Schwann cell PMP22 intronic element beta-lactamase assay (AID 624044; calls by dose curve;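 further: 0% = DMSO and -100% = potassium clavulanate positive control; nearly all actives have a fitted effect of over 15% in size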)
Method in brief: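 Beta-lactamase reporter under a PMP22 intronic regulatory element in stable S16 rat Schwann cells; 24 h compound exposure. 460 nm blue signal normalized between DMSO (0%) and potassium clavulanate, with 535 nm FRET tracking viability; curves classed by r2 and response.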

[11] = qHTS profiling for inhibitors of Plasmodium falciparum proliferation (AID 504749);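 further: 0% = DMSO vehicle and full inhibition = artemisinin control; nearly all actives have a fitted effect of over 60% in size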; conditions: P. falciparum in erythrocytes, SYBR Green DNA, 72 h; at 28.7 µM (top of the series); parasite line B
Method in brief: (§1)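 SYBR Green fluorescence of parasite DNA, read after lysis and overnight dark incubation, measured growth over 72 h in erythrocyte culture at 0.3% parasitemia and 2.5% hematocrit. Data normalised to DMSO and 0.29 uM artemisinin, with plate-drift correction.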

3D7 = assay: as above; conditions: P. falciparum in erythrocytes, SYBR Green DNA, 72 h; series mostly up to 12.8 µM
Method in brief: as §1

7G8 = assay: as above; conditions: P. falciparum in erythrocytes, SYBR Green DNA, 72 h; series mostly up to 12.8 µM
Method in brief: as §1

AA1029 = assay: as above; conditions: P. falciparum in erythrocytes, SYBR Green DNA, 72 h; series mostly up to 12.8 µM
Method in brief: as §1

AS120 = assay: as above; conditions: P. falciparum in erythrocytes, SYBR Green DNA, 72 h; series mostly up to 28.7 µM
Method in brief: as §1

ATS189 = assay: as above; conditions: P. falciparum in erythrocytes, SYBR Green DNA, 72 h; series mostly up to 12.8 µM
Method in brief: as §1

ATS95 = assay: as above; conditions: P. falciparum in erythrocytes, SYBR Green DNA, 72 h; series mostly up to 12.8 µM
Method in brief: as §1

C2A = assay: as above; conditions: P. falciparum in erythrocytes, SYBR Green DNA, 72 h; series mostly up to 12.8 µM
Method in brief: as §1

CP185 = assay: as above; conditions: P. falciparum in erythrocytes, SYBR Green DNA, 72 h; series mostly up to 12.8 µM
Method in brief: as §1

CP191 = assay: as above; conditions: P. falciparum in erythrocytes, SYBR Green DNA, 72 h; series mostly up to 12.8 µM
Method in brief: as §1

CP194 = assay: as above; conditions: P. falciparum in erythrocytes, SYBR Green DNA, 72 h; series mostly up to 12.8 µM
Method in brief: as §1

CP201 = assay: as above; conditions: P. falciparum in erythrocytes, SYBR Green DNA, 72 h; series mostly up to 12.8 µM
Method in brief: as §1

CP203 = assay: as above; conditions: P. falciparum in erythrocytes, SYBR Green DNA, 72 h; series mostly up to 12.8 µM
Method in brief: as §1

CP211 = assay: as above; conditions: P. falciparum in erythrocytes, SYBR Green DNA, 72 h; series mostly up to 12.8 µM
Method in brief: as §1

CP215 = assay: as above; conditions: P. falciparum in erythrocytes, SYBR Green DNA, 72 h; series mostly up to 28.7 µM
Method in brief: as §1

CP217 = assay: as above; conditions: P. falciparum in erythrocytes, SYBR Green DNA, 72 h; series mostly up to 12.8 µM
Method in brief: as §1

CP237 = assay: as above; conditions: P. falciparum in erythrocytes, SYBR Green DNA, 72 h; series mostly up to 12.8 µM
Method in brief: as §1

CP238 = assay: as above; conditions: P. falciparum in erythrocytes, SYBR Green DNA, 72 h; series mostly up to 12.8 µM
Method in brief: as §1

CP247 = assay: as above; conditions: P. falciparum in erythrocytes, SYBR Green DNA, 72 h; series mostly up to 12.8 µM
Method in brief: as §1

CP250 = assay: as above; conditions: P. falciparum in erythrocytes, SYBR Green DNA, 72 h; series mostly up to 12.8 µM
Method in brief: as §1

CP252 = assay: as above; conditions: P. falciparum in erythrocytes, SYBR Green DNA, 72 h; series mostly up to 12.8 µM
Method in brief: as §1

CP256 = assay: as above; conditions: P. falciparum in erythrocytes, SYBR Green DNA, 72 h; series mostly up to 12.8 µM
Method in brief: as §1

O=c1[nH]cnc2c1ncn2C1OC(CO)C(O)C1O (centres undefined)
14% and -19.8% and 0.274%: max response ([4]; measured here: lipid channel max response)
inactive: Potency [1] | Potency [2] | outcome [3] | activity change, negative = inhibition ([4]; at 57.5 µM (top of the series)) 5.69% and -3.39% and 2.45% | outcome [5] | Potency [6] | outcome [7] | outcome [8] | Potency [9] | outcome [10] | activity, negative = inhibition [11] 13.3% | Potency (3D7) | Potency (7G8) | Potency (AA1029) | Potency (AS120) | Potency (ATS189) | Potency (ATS95) | Potency (C2A) | Potency (CP185) | Potency (CP191) | Potency (CP194) | Potency (CP201) | Potency (CP203) | Potency (CP211) | Potency (CP215) | Potency (CP217) | Potency (CP237) | Potency (CP238) | Potency (CP247) | Potency (CP250) | Potency (CP252) | Potency (CP256)
8.98% and -19.5% and -3.51%: max response ([4]; measured here: cell count channel max response)
